Rows were chosen to be rich in hits. Some 7.9% of all compounds tested hit in one or more screens of this group.
M1 ag = activates the M1 muscarinic receptor. CHO-M1 cells, Fluo-4 calcium fluorescence, agonist mode; hits give high values. B-score at 10 µM. 64,000 tested, 3% active. AID 626;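 active = fluorescence rise, raw or as B-score row- and column-corrected plate score, outside the 99.7% band of its plate's samples, either direction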
PLAP act = human PLAP activation; P05187; purified PLAP enzyme, luminescent substrate read-out; hits give high values; activation fold at 20 µM; 96,000 tested, 1.2% active; AID 696; in the data active = activation fold above about 2
Her2 expr inh = Her2 kinase expression inhibition; SKBR-3 HER2 protein level, AlphaScreen, 18-24 h; hits give low values; HER2 level % of control, % at 10 µM; 65,000 tested, 0.69% active; AID 645;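 active = HER2 level under 5% of the carrier-only control; inconclusive = no clear call, values can overlap the other calls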;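 also: 100% = DMSO carrier and 0% = 500 nM PU-H71 HSP90 inhibitor; lower value means stronger loss of Her2 protein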
Cav3 T inh = inhibitors of human Cav3.2 T-type calcium channel; O95180; Cav3.2-expressing cells, Fluo-4 calcium fluorescence FDSS; hits give low values; B-score at 10 µM; 100,000 tested, 4% active; AID 449739;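 active = single-dose well whose peak fluorescence ratio is a statistical outlier from its plate by either plate-standardised score or position-corrected B-score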
M1 antag = M1 muscarinic receptor (rat) antagonism | P08482 | CHO-M1 cells, Fluo-4 calcium, ACh EC80 antagonist mode; hits give low values | B-score at 10 µM | 64,000 tested, 3.4% active;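 active = calcium fluorescence response, raw or row-and-column corrected B-score, differing from the plate sample mean either way at a set confidence level, mostly lower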
M1 agonist conf = rat M1 muscarinic agonism, confirmation; CHO-M1 cells, Fluo-4 calcium fluorescence, agonist mode; actives lie on both sides; shares compounds with M1 ag; fluorescence change (max-min) at 10 µM; 1,700 tested, 19% active; AID 1488;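 active = fluorescence change differs from the solvent-only DMSO control mean at a set confidence level in both duplicate runs; inconclusive = differs from solvent-only control mean in just one of two runs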;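 also: an EC20 dose of acetylcholine follows compound addition during the same imaging run; raw fluorescence intensity difference in instrument units with no normalization to controls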
M4 ag counter = rat M4 muscarinic agonism, M1 counter-screen; CHO M4/Gqi5 cells, Fluo-4 calcium fluorescence, agonist mode; actives lie on both sides; shares compounds with M1 ag; 1,700 tested, 9% active; fluorescence change (max-min) at 10 µM; AID 1741;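 active = fluorescence change differing from the plate's solvent-only control wells at 99.7% confidence in both duplicates, whether higher or lower; inconclusive = differs from solvent controls in only one of two duplicates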
Numbers without * were called inactive; ? = inconclusive; / = not tested or not shown.

SMILES	M1 ag	PLAP act	Her2 expr inh	Cav3 T inh	M1 antag	M1 agonist conf	M4 ag counter
O=C(c1cc(-c2ccncc2)nc2ccccc12)N1CCN(c2ccc(N3CCOCC3)nn2)CC1	4.8*	1.3	95	/	0.35	-22	-28
Cn1cc(C(F)(F)F)nc1-c1ccc(OCC(O)CNCCOc2ccc(O)c(C(N)=O)c2)cc1 (centres undefined)	/	/	/	-0.23	/	/	/
CCN=C1SC(C(=O)NCCc2ccccc2)CC(=O)N1CC (centres undefined)	4.8*	1.1	102	0.018	-1.2	?	-26
Cc1cc(C)c(NC(=O)C2CCCN2CCO)c(C)c1 (centres undefined)	2*	0.9	135	/	0.22	1.8	-8.9
CCOC(=O)c1oc2ccc(S(=O)(=O)Nc3ccc4c(c3)n(C)c(=O)n4C)cc2c1C	5.3*	1	79	0.63	-1.6	?	-76
CCN(CC)c1nc2ccccc2nc1-n1nc(C)cc1C	/	0.9	/	-0.89	/	/	/
Cc1cc(NC(=O)COc2ncnc3sc(C)c(C)c23)no1	15*	0.9	87	-0.047	0.45	-11	-16
CC1CCCC(C)N1CC(C)(C)NS(=O)(=O)c1ccc(Cl)cc1 (centres undefined)	/	0.6	/	-0.18	/	/	/
CC(=O)Nc1c2c3c(cccc3n(C)c1=O)C(=O)c1ccccc1-2	9.4*	1	98	0.65	-0.37	68*	?
CCOC(=O)c1nc(N2CCN(C(=O)OCC)CC2)c2c3c(sc2n1)CCCC3	9.2*	1.4	81	0.1	-0.45	?	-63
COc1ccc(S(=O)(=O)O/N=C2\CCCc3ccccc32)cc1	/	0.9	/	/	/	/	/
O=C(COC(=O)c1cc[n+]([O-])cc1)NCC12CC3CC(CC(C3)C1)C2	/	0.9	/	0.021	/	/	/
O=C1c2ccccc2C(=O)N1SC1CCCCC1	6.4*	0.9	101	0.0098	-0.76	?	-43
Cc1ccc2cccc(NC(=O)c3ccc(Br)o3)c2n1	0.15	1.1	57	0.34	0.0025	/	/
CCc1nccn1S(=O)(=O)c1ccc(Br)cc1Br	0.07	0.8	102	-1.2	0.12	/	/
CCS(=O)(=O)C(=C1NCCO1)S(=O)(=O)CC	-0.51	1	109	-0.78	0.55	/	/
Cc1ccc(Cn2c(CCNc3nc(-c4ccc(Cl)c([N+](=O)[O-])c4)cs3)nc3cc(C(=O)NCCCO)ccc32)cc1	/	/	/	0.02	/	/	/
COc1ccc(-c2cn3cc(C)ccc3n2)cc1OC	2.2*	1	104	0.35	0.33	?	?
O=C(c1ccco1)N1CCN(c2nc3ccccc3n3nnnc23)CC1	7.4*	1.1	74	/	-1.4	22	14
Cc1cc2cc(CCNC(=O)c3ccc(S(=O)(=O)N4CCOCC4)cc3)c(=O)[nH]c2cc1C	6.7*	1.2	79	0.29	-1.9	?	-67
CC1CN(C(=O)COc2ncnc3ccccc23)CC(C)O1 (centres undefined)	/	1	/	-0.16	/	/	/
O=C(CCn1c(=O)[nH]c2ccccc2c1=O)Nc1ccccc1	11*	1	125	0.66	0.43	-7.7	-31
COC(=O)c1ccc(OCC2c3cc(OC)c(OC)cc3CCN2C(=O)c2ccco2)cc1 (centres undefined)	11*	1.1	76	-1.7	-2.4*	-15	?
COc1ccc(S(=O)(=O)C(C#N)c2nc3ccccc3nc2N2CCC(C)CC2)cc1 (centres undefined)	3.9*	1.1	69	-0.33	0.9	?	-43
O=C(Nc1ccccc1)N1CC=C(c2ccc(F)cc2)CC1	5.4*	0.8	80	-4.6*	-3.2*	?	?
SMILES	M1 ag	PLAP act	Her2 expr inh	Cav3 T inh	M1 antag	M1 agonist conf	M4 ag counter
CCn1c(=O)n(CC)c2cc(S(=O)(=O)N3CCc4ccccc43)ccc21	2.6*	1.2	88	-1.9	0.42	-6.5	-35
Cc1ccc(Cn2c(NS(=O)(=O)c3ccccc3)nc3ccccc32)cc1	/	0.9	/	-1.9	/	/	/
Cc1ccc(S(=O)(=O)NCCCCCC(=O)Nc2nccs2)cc1	-1.6	1.3	105	-2.3	-0.021	/	/
c1ccc(Cn2nnnc2C(c2cccs2)N2CCCCCC2)cc1 (centres undefined)	/	/	121	-2.6	/	/	/
COc1ccc(NS(=O)(=O)c2ccc(SC)cc2)cc1	-1.3	1.3	55	-2.3	-1.8	/	/
O=C(COc1cccc(NC(=O)c2ccco2)c1)c1ccc(F)cc1	5.7*	0.8	112	-0.83	-1.1	?	?
CCOc1ccc(NC(=O)CC2CC(C)(C)OC2=O)cc1 (centres undefined)	12*	0.8	100	0.11	0.23	-23	?
Cc1cccc(N2CCN(C(=O)c3cc4c(=O)n(C)c5ccccc5c4n3C)CC2C)c1 (centres undefined)	5.5*	1.5	61	-4.4*	-0.023	-4.4	-21
CC1(C)CC(=O)C(C=NCC2CCNCC2)=C(O)C1	-0.45	0.9	88	0.76	0.95	/	/
Cc1nnc(SC(C)C(=O)Nc2ccc(S(=O)(=O)N3CCCCCC3)cc2)s1 (centres undefined)	-2.5*	1.2	71	-2.7	0.053	?	?
COCCNC(=O)c1ccccc1NC(=O)c1ccc(OC)c(OC)c1	31*	1.1	183	0.14	0.68	-31*	-94*
O=C1COc2ccc(-c3csc(=Nc4ccc(OC(F)F)cc4)n3CC3CCCO3)cc2N1 (centres undefined)	/	0.8	/	-1.4	/	/	/
N#Cc1cccc(NC(=O)Nc2cccs2)c1	11*	1.1	70	-0.39	-2.6	38	35
CCN1C(=S)SC(=O)C1=C1C=C(C)N(CCOC)C(C)=C1	44*	0.8	104	/	-0.7	/	/
CN(C)S(=O)(=O)Nc1ccc(Oc2ccccc2)cc1	0.3	1	124	-1.9	-1.1	/	/
c1ccc2c(c1)CCN(c1ncnc3c1[nH]c1ccccc13)C2	5.6*	1	76	/	-3.4*	10	-25
O=C(Nc1ccc(NC(=O)c2ccc(S(=O)(=O)c3ccccc3)cc2)cc1)c1ccccc1	/	1	/	/	/	/	/
O=c1oc2c3c4c(cc2c2c1CCC2)OCCN4CCC3	24*	1.2	98	-0.64	-1.4	111*	93
COC/C=C/C1=CC2=CC(=O)C(C)(OC(=O)c3cnc4ccccc4n3)C(=O)C2=CN1C1CCCC1 (centres undefined)	/	/	/	0.97	/	/	/
Cc1cccc(N=c2oc3cc(O)ccc3cc2C(N)=O)c1	5.4*	0.8	26	0.51	-0.033	24	10
CCOC(=O)CNC(=O)CSc1ncnc2c1cnn2-c1ccc(C)cc1	-2.2*	0.9	110	-0.42	0.00036	5.3	-19

Screening results as filed in PubChem BioAssay.
